The assay deals with Leishmania donovani. As to the kind of experiment: Leishmania intramacrophage assay. It is filed as functional, organism-based. Also on record: scale not given: in the data most compounds retested in dose-response had high values.

The campaign covered roughly 69,000 compounds. About 1,000 (1.4%) showed an effect of 50% or more. Many of the other results were omitted from the sample, so strong results are more common in it than they were.

On to `CCCn1nnnc1CN1Cc2ccccc2CC1c1nnc(C)o1` (configuration not stated), for which the “Percent Effect” value (30.3 µM, […]) is 14.94%.
In the case of `CN(Cc1ccsc1)C(=O)c1nc(N2CCCC2)ncc1Cl`, the “Percent Effect” value (30.3 µM, […]) amounted to 20.2%.
Regarding `N[C@@H]1CCCN(C(=O)Cc2c[nH]c3ccccc23)[C@H]1c1ccccc1F`, the “Percent Effect” value (30.3 µM, […]) is recorded as 38.86%.
On the same count and under the same terms, the value for `CC(C)CSCCN1CCCN(S(C)(=O)=O)CC1` was 6.004%; that for `COCCN(Cc1ccccc1Cl)c1nc(CCN)nc2ccccc12` was 98.78%; that for `CC(=O)N1CCC(c2ccnc(Nc3cc(C(F)(F)F)ccn3)n2)C1` (configuration not stated) was 43.14%.
In the case of `CN(Cc1cccc(OC(F)(F)F)c1)Cc1cnn(C)c1`, the “Percent Effect” value (30.3 µM, […]) is given as 10.05%.
On the same count and under the same terms, the value for `Cc1cnn(CC(=O)N2CCC(c3ccn4nccc4n3)CC2)c1` was -6.355%; that for `CN1CCC(c2nnc3ccc(C(=O)N4CCCCC4)cn23)C1.O=C(O)C(F)(F)F` (configuration not stated) was 20.31%; that for `Cc1cc(C(=O)NC2CC(=O)N(C(C)C)C2=O)c(C)n1C(C)C` (configuration not stated) was 19.34%.
Regarding `O=C(c1cc(-c2cn[nH]c2)nc2cc(F)ccc12)N1CCS(=O)(=O)CC1`, where the note is “30.3 µM, […]”, the “Percent Effect” value was determined as 4.667%.
Regarding `Cc1c(-c2c(-c3ccccc3)ncn2[C@@H](C(=O)O)[C@H](C)O)cnn1C`, the “Percent Effect” value (30.3 µM, […]) was determined as 50.58%.
Same read-out and setting: then `COCc1noc(CNc2nc(C3CCCC3)nc3c2CCNCC3)n1`, with 8.376%.
On the same count and under the same terms, the value for `Cc1ccccc1C(CNc1ncnc2c1CCNCC2)N(C)C` (configuration not stated) was -7.029%.
The same measure, in the same setting: then `N#Cc1c(Cl)nsc1NCC1(c2ccccc2)CCC1`, with 91.2%; and `Cn1cc(CN2CCC(F)(F)C3(CCN(c4cccnc4)C3)C2)cn1.O=C(O)C(F)(F)F.O=C(O)C(F)(F)F` (configuration not stated), with 0.6501%.
Consider `CN(C)C(=O)CC1CC2(CCN(CC3CC3)CC2)Oc2ccccc21.O=C(O)C(F)(F)F` (configuration not stated), for which the “Percent Effect” value (30.3 µM, […]) worked out at 9.368%.
As for `O=C(NC1CC1)C1CCc2nnc(-c3cccc(C(F)(F)F)c3)n21` (configuration not stated), the “Percent Effect” value (30.3 µM, […]) is on record as 10.31%.
The same measure, in the same setting: then `Cc1ccc(C2CCCN2S(=O)(=O)N(C)Cc2cnn(C)c2)o1` (configuration not stated), with -0.6676%.
Take `CCN(C(=O)c1ccc(-n2ncc(C#N)c2N)cc1)C1CCCC1`: the “Percent Effect” value (30 µM, 30.03 µM) is 36.15%.
As to `CCc1nc(CN(C)CC(=O)NC(C)C)cs1`, the “Percent Effect” value (30.3 µM, […]) stood at 35.21%.
For the compound `CCCc1cc(C(=O)N[C@H](C)[C@@H](O)c2ccc(O)cc2)n(C)n1`, the “Percent Effect” value (30.3 µM, […]) is 13.63%.
Consider `CCCc1cc(C(=O)NC(C)c2ccccc2)n(C)n1` (configuration not stated), for which the “Percent Effect” value (30.3 µM, […]) is 52.97%.
The same measure, in the same setting: then `CCCc1cc(C(=O)N[C@@H](CO)[C@@H](O)c2ccccc2)n(C)n1`, with 0.7938%.
For the compound `CN(Cc1ccco1)C(=O)NCc1ccnc(SC(C)(C)C)c1`, the “Percent Effect” value (30.3 µM, […]) amounted to 10.46%.
On the same count and under the same terms, then `CCn1cc(CNCc2ccc(C(=O)OC)cc2)c(C)n1`, with -10.67%.
`CN(C)CC1(O)CCCN(C(=O)Cc2ccc(Cl)c(Cl)c2)C1` (configuration not stated): under “30.3 µM, […]”, the “Percent Effect” value is -2.799%.
On to `CC(C)Nc1nc(N2CCCC2)nc2c1CN(C(C)C)CC2`, for which the “Percent Effect” value (30 µM, 30.03 µM) is on record as -2.181%.
On to `CCC(C)N1CCc2nc(N3CCCC3)nc(NC(C)C)c2C1` (configuration not stated), for which, for the setting “30.3 µM, […]”, the “Percent Effect” value is recorded as 35.6%.
With `CC(C)Nc1nc(N2CCCC2)nc2c1CN(c1ncc(F)cn1)CC2`, the “Percent Effect” value (30.3 µM, […]) is given as 60.7%.
Same read-out and setting: the value for `Cc1nc(CN2CCc3nc(N4CCCC4)nc(NC(C)C)c3C2)cs1` was 51.28%; that for `Cc1nc(CN2CCc3nc(NC(C)C)nc(C)c3C2)cs1` was 4.033%; that for `CC(C)Nc1nc(N2CCCC2)nc2c1CN(C)CC2` was 20.69%.
For the compound `O=C(OCc1cccs1)c1cccc(C(=O)N2CCCC2)n1`, the “Percent Effect” value (30.3 µM, […]) came out at 3.746%.
`Cn1cc(-c2ncc3c(c2C(=O)O)CCN(Cc2ccco2)C3)cn1.O=C(O)C(F)(F)F`: the “Percent Effect” value (30.3 µM, […]) was 10.3%.
For `Cc1ccc(C(=O)NCc2ccnc(N(C)C)c2)c(C)c1`, the “Percent Effect” value (30.3 µM, […]) was found to be 24.48%.
Still for that read-out and setting: then `O=C(c1ccccn1)N1CCCC(c2ncncc2-c2ccncc2)C1` (configuration not stated), with -13.38%; and `O=C(O)C(F)(F)F.O=C1NCC[C@]12CN(CC1CCOCC1)C[C@H]2c1ccccc1`, with 7.927%; and `COc1cccc(CNC(=O)c2cccnc2N)c1`, with 50.32%.
As for `Cc1cccc(CNC(=O)c2cccnc2N)c1`, under “30.3 µM, […]”, the “Percent Effect” value is 26.02%.
Still for that read-out and setting: the value for `Nc1ncccc1C(=O)NCc1cccc(Br)c1` was 45.5%; that for `COc1ccc(C(=O)NS(=O)(=O)c2cc(Cl)sc2Cl)cc1OC(F)F` was 16.5%.
For `CCn1cc(NC(=O)NCC(c2ccsc2)N(C)C)cn1` (configuration not stated), the “Percent Effect” value (30 µM) came to 19.68%.
Turning to `COc1ccc(CC(=O)N2CCCC(n3cccn3)C2)cc1F` (configuration not stated), the “Percent Effect” value (30 µM) is 5.405%.
In the case of `CNC(=O)c1sccc1S(=O)(=O)Nc1ccc(C)cc1`, the “Percent Effect” value (30.3 µM, […]) is 8.63%.
In the case of `CN1CCOC(CN(C(=O)Cc2ccccc2F)c2nccs2)C1` (configuration not stated), the “Percent Effect” value (30 µM, 30.03 µM) is -6.347%.
Consider `c1ccc(Cc2nc(CN3CCCC3Cn3cncn3)cs2)cc1` (configuration not stated), for which, where the note is “30 µM”, the “Percent Effect” value is given as -0.1933%.
Regarding `Cc1ccc2nc(C3CCCN3Cc3csc(C)n3)[nH]c2c1` (configuration not stated), the “Percent Effect” value (30.3 µM, […]) worked out at 32.46%.
For the compound `Cc1ccc2nc(C3CCCN3Cc3scnc3C)[nH]c2c1` (configuration not stated), for the setting “30.3 µM, […]”, the “Percent Effect” value is 25.37%.
Same read-out and setting: the value for `Cc1ccc2nc(C3CCCN3Cc3cccc(CCN)c3)[nH]c2c1` (configuration not stated) was 54.52%; that for `O=C1NCCN(Cc2ccoc2)C1CC(=O)N1CCc2sccc2C1` (configuration not stated) was 23.18%.
Regarding `CN(CC(=O)NC1(C)CCS(=O)(=O)C1)Cc1ccc(Br)cc1` (configuration not stated), the “Percent Effect” value (30 µM) is listed as -0.9039%.

Source of the values: ChEMBL document CHEMBL3988442, “University of Dundee, Small-Polar-MMV Screening Library” (2021).
